Measured values reported in PubChem BioAssay (Tox21).
Results filed as inconclusive are left out. Entries that show only a call come without a potency. Active and inactive are the calls of the source. Unless noted, calls follow the shape of the dose curve; as a rule, active = well fitted curve in the direction sought with a large enough effect in the repeat runs; inconclusive = weak or mixed curves; inactive = no such curve, though single readings can be large; an effect the other way counts as inactive or inconclusive.

How the values were obtained:
[1] = target: Estrogen receptor (Homo sapiens) (UniProt P03372); experiment: qHTS assay to identify small molecule antagonists of the estrogen receptor alpha (ER-alpha) signaling pathway (AID 743069; active = well fitted curve in the direction sought with a large enough effect in the signal ratio in the repeat runs, not every such curve was filed as active; the % refers to the signal ratio); conditions: HEK293 ER-alpha-UAS-bla, beta-lactamase ratio, antagonist mode; series mostly up to 69.4 µM
Chain of Estrogen receptor (Homo sapiens) (P03372 whole entry, looked up): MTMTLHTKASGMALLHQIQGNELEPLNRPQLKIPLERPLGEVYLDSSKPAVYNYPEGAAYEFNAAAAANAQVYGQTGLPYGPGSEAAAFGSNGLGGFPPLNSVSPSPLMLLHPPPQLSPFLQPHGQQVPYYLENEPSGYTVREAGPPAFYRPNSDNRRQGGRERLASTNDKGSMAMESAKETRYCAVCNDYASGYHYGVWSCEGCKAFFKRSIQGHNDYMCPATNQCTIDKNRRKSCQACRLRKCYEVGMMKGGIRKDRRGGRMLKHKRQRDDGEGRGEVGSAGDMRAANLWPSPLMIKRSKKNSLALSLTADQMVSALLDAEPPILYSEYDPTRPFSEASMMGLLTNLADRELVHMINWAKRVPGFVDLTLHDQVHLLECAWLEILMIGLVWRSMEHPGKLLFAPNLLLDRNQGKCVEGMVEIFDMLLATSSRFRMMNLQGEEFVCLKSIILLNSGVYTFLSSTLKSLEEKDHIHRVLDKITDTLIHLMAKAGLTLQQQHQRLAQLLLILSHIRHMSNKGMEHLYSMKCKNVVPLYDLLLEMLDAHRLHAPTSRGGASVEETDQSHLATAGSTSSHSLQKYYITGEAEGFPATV
Method in brief: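 Compound effects are measured against 17beta-estradiol stimulation in HEK293 cells with a UAS-controlled beta-lactamase reporter for ER-alpha. Exposure lasts 18 hr at 37C; LiveBLAzer B/G FRET substrate follows for 2 hr at room temperature.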

[2] = qHTS assay to identify small molecule antagonists of the estrogen receptor alpha (ER-alpha) signaling pathway - cell viability counter screen (AID 743074; calls by dose curve;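 also: HEK293 cells carrying ER-alpha-UAS-bla reporter stimulated with 17beta-estradiol; nearly all actives have a fitted effect of over 45% in size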); conditions: ERalpha-bla HEK293 viability, CellTiter-Glo luminescence, 18 h; series mostly up to 69.4 µM
[3] = target: Estrogen receptor (Homo sapiens) (UniProt P03372); experiment: qHTS assay to identify small molecule agonists of the estrogen receptor alpha (ER-alpha) signaling pathway (AID 743075; calls by dose curve); conditions: HEK293 ER-alpha-UAS-bla, beta-lactamase FRET ratio, 18 h; series mostly up to 70.1 µM
[4] = target: Estrogen receptor (Homo sapiens) (UniProt P03372); experiment: qHTS assay to identify small molecule agonists of the estrogen receptor alpha (ER-alpha) signaling pathway using the BG1 cell line (AID 743079); conditions: BG1Luc4E2 cells, ERE-luciferase agonist, 22 h; series mostly up to 70.3 µM; also: nearly all actives have a fitted effect of over 20% in size; also: potency is read from the fitted curve at half-maximal effect
[5] = qHTS assay to identify small molecule antagonists of the estrogen receptor alpha (ER-alpha) signaling pathway using the BG1 cell line (AID 743080; calls by dose curve;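 also: BG1 cells stimulated with 17beta-estradiol alongside compound; nearly all actives have a fitted effect of over 25% in size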); conditions: BG1Luc4E2 ERE-luciferase antagonist mode, luminescence; series mostly up to 70.3 µM
Method in brief: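 BG1-Luc-4E2 cells (endogenous full-length ER-alpha, stable 4×ERE-luciferase) were starved 5 days in phenol-red-free medium with 10% charcoal-stripped FBS, plated 24 h, then given compound plus 17beta-estradiol for 21.5 h at 37 C; ONE-Glo luminescence read after 30 min.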

[6] = qHTS assay to identify small molecule antagonists of the estrogen receptor alpha (ER-alpha) signaling pathway using the BG1 cell line - cell viability counter screen (AID 743081); conditions: BG1Luc4E2 viability, CellTiter-Fluor, 22 h; series mostly up to 70.3 µM;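 also: compound given together with 17beta-estradiol as the ER stimulus; nearly all actives have a fitted effect of over 45% in size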
Aromatase (Homo sapiens) = Aromatase (Homo sapiens) (UniProt P11511); experiment: qHTS assay to identify aromatase inhibitors (AID 743083); conditions: MCF-7 aro ERE, testosterone-driven ERE luciferase, 24 h; series mostly up to 70.3 µM; also: nearly all actives have a fitted effect of over 55% in size
Chain of Aromatase (Homo sapiens) (P11511 whole entry, looked up): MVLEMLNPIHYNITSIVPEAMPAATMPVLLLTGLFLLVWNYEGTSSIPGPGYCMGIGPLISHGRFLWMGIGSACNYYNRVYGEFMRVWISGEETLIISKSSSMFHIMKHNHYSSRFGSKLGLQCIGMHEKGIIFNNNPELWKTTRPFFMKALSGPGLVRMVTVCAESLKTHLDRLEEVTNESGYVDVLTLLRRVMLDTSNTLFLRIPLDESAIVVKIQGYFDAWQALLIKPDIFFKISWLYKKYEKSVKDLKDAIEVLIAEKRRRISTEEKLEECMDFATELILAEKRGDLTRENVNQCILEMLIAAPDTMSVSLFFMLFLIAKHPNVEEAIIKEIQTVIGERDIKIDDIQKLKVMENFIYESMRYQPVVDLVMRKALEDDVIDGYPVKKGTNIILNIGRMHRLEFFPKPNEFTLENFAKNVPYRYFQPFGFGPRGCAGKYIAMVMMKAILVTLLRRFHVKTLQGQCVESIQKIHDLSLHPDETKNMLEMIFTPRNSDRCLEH

[7] = system: thyroid hormone receptor (rat, GH3 cells); experiment: qHTS assay to identify small molecule agonists of the thyroid receptor (TR) signaling pathway (AID 743066; calls by dose curve); conditions: GH3.TRE-Luc cells, TR agonist luciferase, 24 h; series mostly up to 83.9 µM
[8] = qHTS assay to identify small molecule antagonists of the thyroid receptor (TR) signaling pathway (AID 743065); conditions: GH3.TRE-Luc, T3-stimulated luciferase inhibition, 23.5 h; series mostly up to 70.3 µM; also: nearly all actives have a fitted effect of over 55% in size
Method in brief: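 Antagonism measured as loss of luciferase signal in GH3 cells stably carrying a TRE-luciferase reporter, co-treated with compound and T3 (1 nM final) for 23.5 h at 37 C. Viability was read in the same well by CellTiter-Fluor.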

[9] = qHTS assay to identify small molecule antagonists of the thyroid receptor (TR) signaling pathway - cell viability counter screen (AID 743064); conditions: GH3.TRE-Luc viability, CellTiter-Fluor, 24 h; series mostly up to 70.3 µM; also: nearly all actives have a fitted effect of over 50% in size
Method in brief: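 GH3.TRE-Luc rat pituitary cells carrying a TRE-luciferase reporter were treated with compound plus 1 nM T3 (final) for 23.5 h at 37 °C. Viability was then read in the same wells by CellTiter-Fluor fluorescence after a further 30 min.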

SMILES | outcome [1] | outcome [2] | outcome [3] | Potency [4] | Potency [5] | outcome [6] | Potency (Aromatase (Homo sapiens)) | outcome [7] | Potency [8] | Potency [9]
CC(C)CC(=O)O | inactive | inactive | inactive | inactive | inactive | inactive | inactive | – | – | –
CC(C)OC(=O)CCCCC(=O)OC(C)C | – | inactive | inactive | inactive | inactive | inactive | – | inactive | – | –
CCCCCCCCCCCCCC | – | inactive | – | – | – | inactive | inactive | – | – | –
N[C@@H](CCC(=O)N[C@@H](CS)C(=O)NCC(=O)O)C(=O)O | – | inactive | – | – | – | inactive | inactive | – | – | –
C[C@@H]1O[C@@H](O[C@@H]2[C@@H](O)[C@H](OCCc3ccc(O)c(O)c3)O[C@H](CO[C@@H]3O[C@H](CO)[C@@H](O)[C@H](O)[C@H]3O)[C@H]2OC(=O)/C=C/c2ccc(O)c(O)c2)[C@H](O)[C@H](O)[C@H]1O | – | inactive | – | – | – | – | inactive | inactive | inactive | –
CCCCCCOC(=O)CC | inactive | inactive | inactive | inactive | inactive | inactive | inactive | inactive | inactive | –
CC(C)=CCOC(=O)c1ccccc1 | – | inactive | – | – | – | inactive | – | inactive | inactive | –
Cc1ccccc1OCC(O)CO (stereo not given) | – | – | – | – | – | inactive | inactive | inactive | inactive | –
CC(=O)Nc1ccc(S(=O)(=O)Nc2ccc([N+](=O)[O-])cc2)cc1 | inactive | inactive | inactive | inactive | inactive | – | inactive | inactive | inactive | –
CC(C)CCCCOC(=O)c1ccccc1C(=O)OCCCCC(C)C | – | inactive | – | – | – | inactive | inactive | inactive | inactive | –
Cc1ccc(S(=O)(=O)O)c(C)c1 | inactive | inactive | inactive | inactive | inactive | inactive | inactive | – | – | inactive
COC(=O)c1ccccc1C(=O)c1ccc(OCCN2CCCCC2)cc1 | inactive | inactive | inactive | inactive | inactive | inactive | inactive | inactive | – | –
ClCCCl | inactive | inactive | inactive | inactive | inactive | inactive | inactive | inactive | inactive | –
CCCCOC(=O)c1ccccc1 | inactive | inactive | inactive | 34.4 µM (active) | inactive | inactive | inactive | – | – | –
O=C(O)c1ccc(Cl)cc1Cl | inactive | inactive | inactive | – | inactive | inactive | inactive | inactive | inactive | –
C[C@H](CCC(=O)O)[C@H]1CC[C@H]2[C@@H]3C(=O)C[C@@H]4CC(=O)CC[C@]4(C)[C@H]3CC(=O)[C@]12C | inactive | inactive | inactive | inactive | inactive | inactive | inactive | inactive | – | –
CC1=C(C(=O)O)N2C(=O)[C@@H](NC(=O)[C@H](N)c3ccc(O)cc3)[C@H]2SC1 | – | inactive | – | – | – | inactive | inactive | – | – | –
CNS(=O)(=O)CCc1ccc2[nH]cc(C3CCN(C)CC3)c2c1 | inactive | – | inactive | inactive | inactive | inactive | inactive | inactive | inactive | –
O=P(O)(O)OP(=O)(O)O | – | inactive | – | – | – | inactive | – | – | – | inactive
CCCN1C[C@H](CSC)C[C@@H]2c3cccc4[nH]cc(c34)C[C@H]21 | inactive | inactive | inactive | – | – | inactive | inactive | inactive | – | –
COc1cc(N)ccc1C | – | inactive | – | – | – | inactive | – | inactive | inactive | –
COc1cc2c(cc1OC)[C@@H]1CC(=O)[C@@H](CC(C)C)CN1CC2 | inactive | – | inactive | inactive | inactive | inactive | – | inactive | inactive | –
CCCCNC1CC(C)(C)NC(C)(C)C1 | inactive | inactive | inactive | inactive | inactive | – | inactive | inactive | – | –
C=C(C)C(=O)OCCN(CC)CC | – | inactive | – | – | – | inactive | inactive | inactive | inactive | –
CN1CCN(CC(=O)N2c3ccccc3C(=O)Nc3cccnc32)CC1 | inactive | inactive | inactive | inactive | inactive | inactive | inactive | – | – | –
C=C(C)C(=O)OCCNC(C)(C)C | – | inactive | – | – | – | inactive | inactive | – | – | inactive
